# Laboratory results from PubChem BioAssay.
# Values without a mark were called inactive. How the calls were made is not given here.
# Biological target: Pantothenate synthetase (Mycobacterium tuberculosis (strain ATCC 25618 / H37Rv)) (UniProt P9WIL5)
# Test: Recombinant Mtb pantothenate synthetase (PanC) inhibitors, coupled enzyme, confirmatory (AID 375);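 further: 0% = full reaction with vehicle and 100% = no enzyme background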
# Conditions: coupled enzyme assay; at 10 µM, hits give high values
# Sequence of Pantothenate synthetase (Mycobacterium tuberculosis (strain ATCC 25618 / H37Rv)) (P9WIL5 whole entry, looked up): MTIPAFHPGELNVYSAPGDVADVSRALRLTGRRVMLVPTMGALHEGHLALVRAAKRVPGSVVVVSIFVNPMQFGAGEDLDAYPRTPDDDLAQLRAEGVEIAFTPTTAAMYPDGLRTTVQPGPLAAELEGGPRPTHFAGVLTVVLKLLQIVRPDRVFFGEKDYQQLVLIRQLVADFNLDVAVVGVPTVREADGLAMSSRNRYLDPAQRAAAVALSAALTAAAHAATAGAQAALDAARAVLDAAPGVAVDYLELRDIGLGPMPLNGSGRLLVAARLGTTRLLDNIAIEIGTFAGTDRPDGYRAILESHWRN
row,Compound,inhibition
1,Cn1c(C(=O)NCc2cccnc2)cc2sccc21,0%
2,CCCCNS(=O)(=O)c1ccc(OC)c2ncccc12,3%
3,COc1cccc(NC(=O)c2ccccc2NS(C)(=O)=O)c1,0%
4,CO[C@@]1(NC(=O)CSCC#N)C(=O)N2C(C(=O)O)=C(CSc3nnnn3C)CS[C@@H]21,0%
5,CC(C)CC(=O)Nc1ccccc1-c1nnn(CC(=O)N2CCOCC2)n1,0%
6,O=C(COC(=O)c1cc(S(=O)(=O)N2CCOCC2)cs1)c1ccccc1,0%
7,Cc1ccc(C)c(OCC(O)CN2C(C)CCCC2C)c1 (centres undefined),0%
8,Cc1nnc(SCC(=O)N2CCC(C(N)=O)CC2)s1,0%
9,COc1ccc(OC)c(N(CC(=O)N2CCN(c3cc(Cl)ccc3C)CC2)S(C)(=O)=O)c1,2%
10,COc1ccc(OC)c(NC(=O)CSc2nc3ccccc3c(=O)n2CCNC(C)=O)c1,0%
11,Cc1ccc(S(=O)(=O)N2CCCC2)cc1S(=O)(=O)N1CCCC1,0%
12,CCOC(=O)c1c(C)n(OCc2ccccc2)c2ccc3c(no[n+]3[O-])c12,0%
13,CC(C)C(NC(=O)c1ccc(S(=O)(=O)N2CCOCC2)cc1)c1nc2ccccc2[nH]1 (centres undefined),0%
14,CN1CCN(c2ccc(Cl)cc2NC(=O)c2cccc(S(=O)(=O)N(C)C)c2)CC1,1%
15,Nc1nc2ccccc2n1/N=C/c1ccc(Br)cc1,1%
16,CSc1nnc2n(CCc3ccccc3)c(=O)c3c4c(sc3n12)CCCC4,2%
17,Cn1cccc1Cc1nnc(SCC(=O)NCC2CCCO2)n1-c1ccc(F)cc1 (centres undefined),0%
18,Cc1nc(/N=C\N(C)C)sc1C(=O)Nc1ccccc1,0%
19,CCNc1nc(NCC)n2c(SCc3nc4ccccc4c(=O)[nH]3)nnc2n1,1%
20,COc1ccc(OC)c(C2=NOC(C(=O)NCCN3CCOCC3)C2)c1 (centres undefined),0%

row,Compound,inhibition
1,CCSc1nc(-c2ccc(OC)cc2)ccc1C#N,1%
2,CC(=O)c1c(O)cc(C)n(Nc2nc(C)cc(C)n2)c1=O,0%
3,O=C1CSC(c2cn(-c3ccccc3)nc2-c2cccs2)N1CC1CCCO1 (centres undefined),2%
4,O=C1c2ccccc2-c2ccc(C(=O)N3CCOCC3)cc21,0%
5,Cn1c(-c2ccccc2)cc(=O)c2ccccc21,0%
6,COc1ccc(C2=NOC(C(=O)NCc3ccc(F)cc3)C2)cc1OC (centres undefined),0%
7,Cc1cc(C)cc(NC(=O)C2CCCN(c3nccc(C)n3)C2)c1 (centres undefined),0%
8,Cc1cc(C(=O)NCCCN2CCOCC2)n(-c2ccccc2)n1,0%
9,COC(=O)CN(c1ccc(OC)cc1)S(=O)(=O)c1ccc(OC)c(OC)c1,0%
10,CCOC(=O)c1ccccc1NC(=O)c1cc2sccc2n1C,2%
11,Cc1cccc(C(=O)N2CCN(C(=O)c3cccc(C)c3)C(C)C2)c1 (centres undefined),0%
12,O=C(NC1CCCC1)c1ccc2nc[nH]c2c1,0%
13,COCCNC(=O)CN1CCN(C(c2ccccc2)c2ccccc2)CC1,2%
14,O=C1OC(c2ccc(O)cc2)(c2ccc(O)cc2)c2ccccc21,4%
15,CCOC(=O)c1ccc(-n2c(=O)[nH]c3ccccc3c2=O)cc1,2%
16,Cc1cc(=O)n2nc(N3CCC(C(=O)N4CCN(Cc5ccccc5)CC4)CC3)sc2n1,2%
17,Cc1cc(C)n(-c2nc3c(c(=O)n(Cc4ccc(Cl)c(Cl)c4)c(=O)n3C)n2C)n1,1%
18,COc1ccc(-c2cc(C(=O)NCc3ccc(Cl)cc3)no2)cc1OC,0%
19,COc1cccc(NC(=O)N2CCN(c3cccc(C)c3C)CC2)c1,0%
